Among all 1,200 compounds or so, about 400 (33%) were called active. No rule for the calls is given here. These entries were drawn from the full list. Measured potencies and affinities stand elsewhere.
Assay: mammalian cell cytotoxicity, dose response, cytotoxicity control (AID 434958);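 also: cells exposed to compound for 72 hours before readout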
Details: cytotoxicity counter-screen; series mostly up to 40 µM

| SMILES | outcome |
| --- | --- |
| S=c1nccc(-c2ccc3c(c2)CCO3)[nH]1 | inactive |
| CC(=O)Nc1scc(C)c1-c1nc2ccccc2s1 | inactive |
| Cc1ccc(C(=O)Nc2nc3ccccc3s2)s1 | inactive |
| O=C1S/C(=C\C=C\c2ccco2)C(=O)N1c1ccccc1 | inactive |
| O=C1CS/C(=N/N=C2C3CC4CC(C3)CC2C4)N1 | inactive |
| NC(=S)N/N=C/c1ccc(/C=N/NC(N)=S)cc1 | inactive |
| CCOC(OCC)c1cn(Cc2ccc3c(c2)C(=O)c2ccccc2C3=O)nn1 | inactive |
| S=C(Nc1ccccc1)Nc1ccc(Cl)cn1 | inactive |
| c1ccc(CSc2nnc(-c3ccco3)o2)cc1 | inactive |
| O=C(Cn1c(=O)n(CCCC(=O)NC2CCCC2)c(=O)c2ccccc21)NCCC1=CCCCC1 | inactive |
| COc1cc(/C=C/c2ccc3cccc([N+](=O)[O-])c3n2)ccc1OCC(=O)O | inactive |
| CCOc1ccc(NC(=O)/C(C#N)=C/c2cn(CC(=O)O)c3ccccc23)cc1 | inactive |
| CC(C)(C)c1nc2scc(-c3cccs3)c2c(=O)o1 | inactive |
| O=C(CSc1nnc(-c2cnccn2)n1Cc1ccco1)Nc1ccc(Br)cc1 | inactive |
| CN(NC(=O)c1c(Cl)cccc1Cl)c1cccc(Cl)n1 | inactive |
| Cc1onc(-c2ccccc2Cl)c1C(=O)NCc1ccc2c(c1)cc(C)n2C | inactive |
| c1ccc(OCc2nnc(-c3ccccc3)o2)cc1 | inactive |
| CC1(C)CCN2CCC(C)(C)c3c(O)ccc1c32 | inactive |
| CCN(CC)C(=O)Cn1cc(C(=O)C(=O)N2CCN(c3ccccc3)CC2)c2ccccc21 | inactive |
| C#C[C@]1(O)CC[C@H]2[C@@H]3CCC4=C(CCC(=O)C4)[C@H]3CC[C@@]21C | inactive |
| Cc1ccc(SCc2c(-c3ccccc3)nn(C)c2Cl)cc1 | inactive |
| O=C(N/N=C/c1c(O)n(Cc2ccc(F)cc2)c(=S)[nH]c1=O)c1ccncc1 | inactive |
| COC(=O)Cn1nc(-c2ccccc2)c2ccccc21 | inactive |
| COC(=O)c1c(C(=O)OC)c(C)n(Cc2ccco2)c1C | inactive |

| SMILES | outcome |
| --- | --- |
| CCOc1cc(CNCCN(C)C)c(Cl)cc1OCC(=O)NCCc1ccccc1 | inactive |
| CCc1ccc(NC(=O)c2c(Cl)nc(C)c(Cl)c2C)cc1 | inactive |
| Cc1cc(=O)[nH]c(N/N=C/c2c(O)n(-c3ccccc3)c(=O)c3ccccc23)n1 | inactive |
| Cc1nn(-c2ccccc2)cc1/C=N/NC(N)=S | inactive |
| CCN(CC)C(=O)C1CCCN(c2ccc([N+](=O)[O-])cc2/C=N/NC(=O)c2cccc(O)c2)C1 (stereo not given) | inactive |
| O=C(N/N=C/c1c(Cl)cccc1Cl)c1cccc(F)c1 | inactive |
| Cc1ccccc1/C=N\NC(=O)c1csnn1 | inactive |
| COc1ccc(/C=N\NC(=O)c2sc(N)nc2C)cc1OC | inactive |
| CCc1ccc(NC(=S)Nc2ccc3[nH]c(=O)[nH]c3c2)cc1 | inactive |
| COc1ccc([N+](=O)[O-])cc1NC(=O)c1ccc(Br)s1 | inactive |
| CCOC(=O)c1c(NC(=O)COC(=O)c2ncc(Cl)c(Cl)c2Cl)sc(C(=O)N(C)C)c1C | inactive |
| COc1cc(OC)c2ccc(=O)oc2c1C(CC(=O)N1CCN(c2ccccc2)CC1)c1ccc2c(c1)OCO2 (stereo not given) | inactive |
| CCC(C(=O)Nc1ccccc1N1CCCC1)c1ccccc1 (stereo not given) | inactive |
| CCOCC(=O)N1CCN(c2ccc(F)cc2)CC1 | inactive |
| O=C(c1cccc(Cl)c1)N1CCN(Cc2ccccc2F)CC1 | inactive |
| Cc1ccc(CNC(=O)c2ccccc2NC(=O)CSc2nnnn2C)cc1 | inactive |
| Cc1ccc(C)c(NC(=O)COC(=O)c2ccc(S(=O)(=O)N3CCCCC3)cc2)c1 | inactive |
| O=c1[nH]c(C2CCN(S(=O)(=O)c3ccc(S(=O)(=O)NC4CC4)cc3)CC2)nc2c1nnn2Cc1ccc(F)cc1 | inactive |
| COc1cccc(-c2nnn(CC(=O)Nc3cc(OC)c(NC(=O)c4ccco4)cc3OC)n2)c1 | inactive |
| COCCCn1c(=O)/c(=C\c2ccccc2OC(C)C)s/c1=C(/C#N)C(=O)Nc1ccc(C(=O)O)cc1 | inactive |
| O=C1c2ccccc2N2C(=O)c3ccccc3C2N1O (stereo not given) | inactive |
| CSc1ccccc1NC(=O)c1c(Br)cnn1C | inactive |
| C(=N\n1cnnc1)/c1ccc(-c2ccccc2)cc1 | inactive |
| CCc1ccc(N2C(=O)c3sc4nnc(-c5ccccc5)c(=O)n4c3C2=O)cc1 | inactive |

| SMILES | outcome |
| --- | --- |
| Cn1c(/C=C/c2ccc(Cl)cc2)nc2ccccc2c1=O | inactive |
| CCOc1ccc2c(c1)c(C(C)=O)c(C)n2-c1ccccc1 | inactive |
| CCOC(=O)c1sc(NC(=O)CN2CCN(c3ccc(OC)cc3)CC2)nc1C | inactive |
| O=c1cc(C(F)(F)F)c2sc(N3CCCCC3)nc2[nH]1 | inactive |
| COc1ccc(NC(=O)CCC2CCCC2)cc1OC | inactive |
| CCN(CC)C(=O)COc1ccc(-c2nnc(Nc3ccc(OC)c(C(=O)NC)c3)c3ccccc23)cc1 | inactive |
| CCCc1cc(C(=O)Nc2ccc(C(C)=O)cc2)no1 | inactive |
| O=C1c2cccc3c(N4CCCCC4)ccc(c23)C(=O)N1c1ccccn1 | inactive |
| COC(=O)c1ccc(-c2cc(C(=O)O)c3cc4c(cc3n2)OCCO4)cc1 | inactive |
| O=C(NN=C(Cc1ccccc1)Cc1ccccc1)c1ccccc1F | inactive |
| C/C(=N\NC(=O)c1csc2ccccc12)c1ccc(O)cc1 | inactive |
| C/C(=N\NC(=O)c1ccncc1)c1c(O)n(-c2ccccc2)c(=O)[nH]c1=O | inactive |
| C/C(=N/NC(=O)c1ccccn1)c1ccncc1 | inactive |
| S=C(Nc1ccccc1Cl)N1CCCC(c2ccccc2)=N1 | inactive |
| CCN(CC)c1ccc(C=N/C(C#N)=C(\N)C#N)cc1 | inactive |
| COc1nc(-c2ccccc2)ccc1-c1noc(-c2cccnc2)n1 | inactive |
| CCn1nc(C)c([N+](=O)[O-])c1C(=O)NNC(=O)c1ccccc1Cl | inactive |
| COc1cccc(-c2ccc(-c3noc(-c4ccccc4F)n3)c(OC)n2)c1 | inactive |
| Cc1cc(Br)cc2c(C(=O)NCC3CCCO3)cc(-c3ccccc3)nc12 (stereo not given) | inactive |
| CCCn1c2ccccc2c2nnc(SCC(=O)OCC)nc21 | inactive |
| CC(C)(C)c1cc(Cc2ccccc2)[nH]n1 | inactive |
| COc1ccc([N+](=O)[O-])cc1NS(=O)(=O)c1ccc(Cl)c(C(=O)Nc2sc3c(c2C#N)CCCCC3)c1 | inactive |
